# Compound activity: PubChem BioAssay, National Center for Advancing Translational Sciences (NCATS)
# Compounds with a hit are over-represented: about 9.2% of the library has one in this group of screens.
# NPC1 prom act – NPC1 promoter activation; Potency, µM (titrated, usually from 9.22 µM), without a hit: at the highest dose activation, usual class: activators; 2.4% of 320,000 active; AID 485313; Huh7 NPC1 promoter luciferase reporter, 24 h; also: % of control where 0% means no effect; nearly all actives have a fitted effect of over 60% in size
#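 Luciferase expression driven by the NPC1 promoter was measured in stably transfected Huh7 cells after a 24 h compound incubation, using a luciferase reagent and a luminescence read.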
# SMN2 splice enh – SMN2 splice variant enhancement; HEK293 SMN2-luciferase splicing reporter, luminescence, 30-36 h; AID 1458; 2.8% of 210,000 active; Potency, µM (doses to about 46.1 µM), for inactives: top-dose activity change, positive = activation, actives largely listed as activators; also: % of control where 0% means no effect; nearly all actives have a fitted effect of over 55% in size
#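 HEK293 cells carry an SMN2 minigene-luciferase reporter in which exon 7 inclusion puts luciferase in frame. Cells were seeded at 2000 cells/well, attached for 10-12 hours, then exposed to compounds for 30-36 hours at 37C before ONE-Glo luminescence.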
# FLuc modulator – firefly luciferase modulation, counter-screen for miR-21 project; purified FLuc, Km substrates, luminescence inhibition; 6.9% of 360,000 active; Potency, µM (highest dose often 57.5 µM), inactives show at the highest dose activity change, negative = inhibition, actives largely listed as inhibitors;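 also: plate controls were vehicle for no effect and reference inhibitor for full effect; nearly all actives have a fitted effect of over 55% in size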
# Target sequence (P08659 whole entry, looked up): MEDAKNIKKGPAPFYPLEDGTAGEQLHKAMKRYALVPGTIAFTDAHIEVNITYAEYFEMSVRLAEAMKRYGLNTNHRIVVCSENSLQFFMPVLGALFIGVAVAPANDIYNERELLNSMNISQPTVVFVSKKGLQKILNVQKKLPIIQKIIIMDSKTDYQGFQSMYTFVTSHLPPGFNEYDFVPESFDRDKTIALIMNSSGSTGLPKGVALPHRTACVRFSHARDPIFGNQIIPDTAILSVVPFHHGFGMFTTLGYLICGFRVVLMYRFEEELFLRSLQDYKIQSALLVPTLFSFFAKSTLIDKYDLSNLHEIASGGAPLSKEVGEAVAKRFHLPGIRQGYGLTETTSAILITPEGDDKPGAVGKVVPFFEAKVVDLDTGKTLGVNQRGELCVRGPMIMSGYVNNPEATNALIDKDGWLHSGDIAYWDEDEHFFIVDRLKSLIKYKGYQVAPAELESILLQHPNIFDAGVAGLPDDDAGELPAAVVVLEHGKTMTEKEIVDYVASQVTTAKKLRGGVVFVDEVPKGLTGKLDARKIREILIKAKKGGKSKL
#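 Purified P. pyralis luciferase, 10 nM final, with Km-level 10 uM D-luciferin and 10 uM ATP in 50 mM Tris acetate pH 7.5, 10 mM Mg acetate, 0.01% Tween-20, 0.05% BSA; 6-point qHTS titration about 60 µM downward; luminescence read.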
# ELG1 repair inh – blocks ELG1-dependent DNA repair in HEK293T cells | HEK293T ELG1-luciferase reporter, luminescence, 16 h; DNA damage induced by 5-fluorouridine | Potency, µM (highest dose often 46.1 µM), for the others: top-dose activity change, negative = inhibition, actives largely listed as inhibitors | 2.3% of 330,000 active; also: % is scaled to controls: 0 for no effect and ±100 for the full control effect; nearly all actives have a fitted effect of over 55% in size
#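 In this reporter screen, reduction of luminescence relative to DMSO vehicle indicated activity. Compounds and 5-fluorouridine were added together to 2,000 cells per well, incubated for 16 hr at 37 °C, then developed with ONE-Glo.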
# Rab9 promoter act – Rab9 promoter activation. Potency, µM (doses to about 9.22 µM), for inactives: top-dose activation, negative = inhibition, most hits filed as activators. Huh7 Rab9 promoter-luciferase reporter, luminescence, 24 h. 2.8% of 320,000 active; also: % of control where 0% means no effect; nearly all actives have a fitted effect of over 60% in size
#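 Quantitative HTS format; Huh7 Rab9-luciferase reporter cells (1500/well) receive compound 2 h post-plating, incubate 24 h at 37 °C, then get luciferase reagent for 10 min before luminescence reading.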
# ELG1 genotox – induces genotoxicity in HEK293T cells with luciferase-tagged ELG1; AID 504466; HEK293T ELG1-luciferase reporter, luminescence, 16 h; Potency, µM (top dose mostly 46 µM), for the others: at the top dose activity change, positive = activation, hits mostly activators; 1.3% of 330,000 active; also: % of control where 0% means no effect; nearly all actives have a fitted effect of over 60% in size
#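 Reporter readout depends on ELG1 protein level, which increases with genetic stress. After 16 hr compound exposure at 37 °C, luciferase activity was quantified using ONE-Glo.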
# The depositor's hits bear a star; ? = inconclusive; . = no result given; [ ] = remark or other dose. Calls follow the shape of the dose curve; as a rule, active = well fitted curve in the direction sought with a large enough effect; inconclusive = small, poorly fitted or top-dose-only effect, or another doubt; inactive = no such curve, though single readings can be large; an effect the other way counts as inactive or inconclusive. Potency is read from the fitted curve at half-maximal effect.
SMILES,NPC1 prom act,SMN2 splice enh,FLuc modulator,ELG1 repair inh,Rab9 promoter act,ELG1 genotox
CCOC(=O)c1c(C)[nH]c(C)c1S(=O)(=O)NCC(=O)NCc1ccccc1C,.,.,1.8%,.,.,.
CCOc1ccc(NC(=O)/C(C=Nc2ccccc2)=C(\C)O)cc1,-2.3%,.,12µM*,7.8%,2.8%,-8.7%
Cn1c(NCc2cccc(Br)c2)nc2ccccc21,-1.0%,-9.9%,-14.8%,?,3.3%,?
CCOC(=O)c1ccc(NC(=O)Cn2nc(C)c3nn(-c4ccc(Cl)cc4)c(C)c3c2=O)cc1,.,.,-15.9%,.,.,.
O=C(CSc1nc2ccc(Nc3nc(N4CCOCC4)nc(N4CCOCC4)n3)cc2s1)N1CCOCC1,-1.9%,11.9%,1.0%,2.59µM*,-10.4%,-1.9%
COc1ccccc1CNC(=O)CCNC(=O)C1CCN(S(=O)(=O)c2ccccc2)CC1,-1.5%,.,1.6%,-0.6%,-2.3%,2.0%
COc1ccc(C(=O)c2coc3ccc(OC(C)=O)cc23)cc1,?,.,9.53µM*,?,15.3%,?
C=CCN1c2ccccc2[C@]23C[C@@H](C(=O)OC)N(S(=O)(=O)c4ccc(Br)cc4)C2=NC(C(=O)OC)=C(C(=O)OC)[C@H]13,.,-0.8%[9.22 µM],.,.,.,.
O=C(c1cccc(C(=O)N2CCN(Cc3ccccc3)CC2)c1)N1CCN(Cc2ccccc2)CC1,-4.5%,-71.7%,0.3%,?,-6.5%,-12.4%
N=C1C(c2nc(-c3ccc(F)cc3)cs2)=C(O)CN1Cc1ccc(Cl)cc1,-2.7%,-9.8%,2.2%,?,-2.8%,13.1%
O=C(CSc1cccc[n+]1[O-])c1cc2ccccc2o1,?,-25.3%,19µM*,?,?,?
O=c1cc(O)nc(-c2ccccc2)s1,-2.2%,3.4%,-12.5%,1.7%,4.4%,-3.5%
Oc1ccc(-c2nnc(SCc3ccccc3)o2)cc1,?,.,26.9µM*,?,8.9%,?
Cc1ccnc(NC(=O)COc2ccccc2[N+](=O)[O-])c1,2.24µM*,5.01µM*,1.69µM*,?,?,?
COc1ccc(-c2c(C)nc3c(-c4ccccn4)cnn3c2N)cc1,0.316µM*,.,0.536µM*,?,0.316µM*,1.16µM*
CCOCCc1nn2c(=O)cc(COC(=O)c3ccccc3NC(=O)C3CCCCC3)nc2s1,.,.,0.9%,.,.,.
COc1ccc(N/C=C\C(=O)c2ccc(C)cc2)cc1OC,?,19.4%,5.36µM*,?,3.55µM*,?
COc1ccc(/C=N/NC(=O)c2cccc(NC(=O)c3ccccc3Cl)c2)c(OC)c1,9.5%,-28.5%,4.26µM*,-6.8%,2.1%,14.2%
O=C(COC(=O)c1cc(Cl)ccc1O)c1ccc2c(c1)OCO2,?,.,1.9µM*,?,29.9%,7.9%
O=C(NCCn1ccc2ccccc21)c1ccc(S(=O)(=O)N2CCCCC2)cc1,-1.6%,-36.2%,6.5%,?,-2.1%,-16.1%
CCOC(=O)c1[nH]c(C)c(CCC(=O)N2CCN(c3cc(C)ccc3C)CC2)c1C,.,.,-8.8%,.,.,.
CCOC(=O)C1=C(C)NC(=S)NC1c1ccc(-c2cccc(Cl)c2C)o1 (stereo not given),-8.3%,-24.3%,1.0%,20.6µM*,-12.5%,-7.1%
O=C(Nc1cccc([N+](=O)[O-])c1)Nc1ccc2c(c1)OCCO2,?,11.2µM*,2.69µM*,?,1.78µM*,?
COc1ccccc1NC(=O)C1=C(C)Nc2nc3ccccc3n2C1c1ccccc1Cl (stereo not given),.,5.0%,-1.3%,.,.,.
O=C(O)c1coc2ccccc12,-5.4%,.,1.6%,0.6%,3.8%,-6.6%
SMILES,NPC1 prom act,SMN2 splice enh,FLuc modulator,ELG1 repair inh,Rab9 promoter act,ELG1 genotox
COc1ccc(Cl)cc1-n1nnc(-c2nc(-c3ccccc3)no2)c1C,.,.,15.1µM*,.,.,.
Cc1ccc(-c2noc(CNc3ccccc3)n2)cc1,19.3%,?,19µM*,?,22.9%,?
CCOc1ccc(C(=O)Nc2nnc(SCc3cc(=O)n4ccccc4n3)s2)cc1,.,.,-12.7%,.,.,.
Cc1cc(Cl)ccc1NS(=O)(=O)c1ccc2c(c1)CCN2S(C)(=O)=O,.,.,4.6%,.,.,.
COc1ccc(NC(=O)CSc2nccn2Cc2ccccc2)c(OC)c1,0.9%,.,-25.3%,?,5.5%,7.3%
CCN1CCN(C(=S)Nc2sc(C)c(-c3ccccc3)c2C(=O)OC)CC1,-3.2%,.,-2.6%,16.4µM*,-5.8%,-6.9%
COc1cccc(CN(C)CC(=O)Nc2sc3c(c2C#N)CCC3)c1OC,-8.0%,-47.7%,-11.6%,11.6µM*,-9.1%,2.1%
COC(=O)COc1ccc2c(-c3ccc(OC)cc3)cc(=O)oc2c1,-0.7%,-10.5%,?,-0.2%,-3.0%,0.9%
CN1CCN(C(=O)/C=C/c2ccc(Cl)cc2)CC1,5.7%,.,-9.8%,?,-6.3%,3.3%
CSc1nc2ccc(NC(=O)c3ccc(Cl)s3)cc2s1,2µM*,.,1.9µM*,?,2.82µM*,?
CCOc1ccccc1N(C)C(=O)c1cn(C)c(=O)c2ccccc12,-2.6%,.,-0.2%,22.6%,-1.4%,4.0%
N#C/C(=C/c1ccc(N2CCCCC2)o1)C(=O)Nc1ccc2ccccc2c1,5.7%,-48.2%,3.38µM*,-0.8%,6.3%,-0.3%
COc1cc2ccccc2cc1C(=O)Nc1ccc2oc(-c3ccccc3)nc2c1,.,12.3%,-0.2%,.,.,.
COc1ccccc1N1CCN(/N=C/c2ccccc2C(=O)O)CC1,-1.9%,.,19µM*,-0.9%,1.6%,-7.3%
Cc1ccc(NC(=O)COC(=O)c2cc(=O)c3cc(F)ccc3o2)cc1,-4.1%,.,2.1%,24.6%,-6.9%,0.1%
Cc1cc(NC(=O)Nc2ccc(C)c(C)c2)no1,21.4%,.,13.5µM*,?,?,?
COc1ccc(-c2ccc3ccccc3n2)cc1,0.708µM*,12.6µM*,1.2µM*,?,0.398µM*,0.92µM*
Cc1ccc2nc(SCC(=O)N3CCCC3)[nH]c2c1,2µM*,11.2µM*,6.75µM*,?,1.41µM*,3.66µM*
CCOc1ccc2nc(N3CCCC(C(=O)NCc4ccc(C)cc4)C3)sc2c1 (stereo not given),.,16.1%,-18.9%,.,.,.
COc1ccc(OC)c(NC(=O)c2oc3c(c2C)-c2nn(Cc4ccc(Cl)cc4)cc2CC3)c1,.,.,3.7%,.,.,.
CCn1cc(C(=O)NCc2ccc(C)cc2)c(=O)c2cc(S(=O)(=O)N3CCC(C)CC3)ccc21,.,.,-2.8%,.,.,.
COc1ccc(-c2nc(-c3ccccc3OC)no2)cc1OC,3.55µM*,?,15.1µM*,?,?,11.0%
CCOc1ccccc1CNC(=O)c1oc2c(c1C)-c1nn(Cc3cccc(Cl)c3)cc1CC2,.,.,3.0%,.,.,.
CCn1cc(C(=O)NCc2ccco2)c(=O)c2cc(S(=O)(=O)N3CCCCCC3)ccc21,-4.9%,-15.0%,-12.6%,4.61µM*,-1.7%,-7.4%
